Assay results reported in PubChem BioAssay AID1159580 (chemical genetic matrix, 2015).
About 2,000 (36%) of roughly 5,500 compounds were called active. Roughly 18% stayed inconclusive and do not appear here. No stated cut-off is given here; in the data, active means normalized growth mostly below about 0.91 (no sharp cut-off); inconclusive means no clear call, values can overlap the other calls; inactive means mostly above about 0.92. Some of the results follow.

Experiment: chemical genetic growth profiling, strain panel (AID 1159580);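 further: tested at 20 µM; growth read once vehicle control cultures reached saturation at 30 °C; 1 = growth at the plate median or of vehicle wells; lower values mean less growth of the strain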
Conditions: growth OD

Measured: normalized growth

CC(C)N1C(=O)c2ccccc2NS1(=O)=O
inactive: S. cerevisiae deletion strains, locus YKL009W, strain mrt4, active compounds read low 1.01 | S. cerevisiae deletion strains, locus YKL068W, active compounds read low 0.994 | S. cerevisiae deletion strains, locus YKL085W, strain MDH1 (second series), active compounds read low 0.997 | S. cerevisiae deletion strains, locus YKL085W, strain MDH1, active compounds read low 0.997 | S. cerevisiae deletion strains, locus YKL160W, strain elf1, active compounds read low 0.974 | S. cerevisiae deletion strains, locus YKL190W, strain CNB1, active compounds read low 0.998 | S. cerevisiae deletion strains, locus YKR001C, strain vps1, active compounds read low 1.01 | S. cerevisiae deletion strains, locus YKR026C, strain gcn3, active compounds read low 0.972 | S. cerevisiae deletion strains, locus YKR091W, strain srl3, active compounds read low 0.958 | S. cerevisiae deletion strains, locus YLL001W, strain dnm1, active compounds read low 0.937 | S. cerevisiae deletion strains, locus YLL026W, active compounds read low 0.971 | S. cerevisiae deletion strains, locus YLL041C, strain sdh2, active compounds read low 0.958 | S. cerevisiae deletion strains, locus YLR027C, strain aat2, active compounds read low 0.964 | S. cerevisiae deletion strains, locus YLR039C, strain RIC1, active compounds read low 1.03 | S. cerevisiae deletion strains, locus YLR058C, strain SHM2, active compounds read low 1 | S. cerevisiae deletion strains, locus YLR102C, strain apc9, active compounds read low 1 | S. cerevisiae deletion strains, locus YLR113W, strain HOG1, active compounds read low 0.964 | S. cerevisiae deletion strains, locus YLR221C, strain rsa3, active compounds read low 0.994 | S. cerevisiae deletion strains, locus YLR258W, strain gsy2, active compounds read low 0.98 | S. cerevisiae deletion strains, locus YLR262C, strain YPT6 (second series), active compounds read low 0.983 | S. cerevisiae deletion strains, locus YLR262C, strain YPT6, active compounds read low 1.02 | S. cerevisiae deletion strains, locus YLR268W, strain sec22, active compounds read low 1.01 | S. cerevisiae deletion strains, locus YLR320W, strain mms22, active compounds read low 1.01 | S. cerevisiae deletion strains, locus YLR330W, strain CHS5, active compounds read low 0.994 | S. cerevisiae deletion strains, locus YLR342W, strain FKS1 (second series), active compounds read low 1 | S. cerevisiae deletion strains, locus YLR342W, strain FKS1, active compounds read low 0.98 | S. cerevisiae deletion strains, locus YLR357W, strain rsc2, active compounds read low 0.978 | S. cerevisiae deletion strains, locus YLR370C, strain arc18, active compounds read low 0.973 | S. cerevisiae deletion strains, locus YLR371W, strain rom2, active compounds read low 1 | S. cerevisiae deletion strains, locus YLR384C, strain iki3, active compounds read low 0.974 | S. cerevisiae deletion strains, locus YLR418C, strain cdc73, active compounds read low 1.02 | S. cerevisiae deletion strains, locus YML016C, strain PPZ1, active compounds read low 0.997 | S. cerevisiae deletion strains, locus YML032C, strain rad52, active compounds read low 1.01 | S. cerevisiae deletion strains, locus YML120C, strain ndi1, active compounds read low 0.956 | S. cerevisiae deletion strains, locus YML124C, strain tub3, active compounds read low 1 | S. cerevisiae deletion strains, locus YMR058W, strain fet3, active compounds read low 0.968 | S. cerevisiae deletion strains, locus YMR078C, strain ctf18, active compounds read low 0.998 | S. cerevisiae deletion strains, locus YMR125W, strain sto1, active compounds read low 0.933 | S. cerevisiae deletion strains, locus YMR129W, active compounds read low 0.964 | S. cerevisiae deletion strains, locus YMR205C, strain PFK2, active compounds read low 0.961 | S. cerevisiae deletion strains, locus YMR223W, strain ubp8, active compounds read low 1 | S. cerevisiae deletion strains, locus YMR231W, strain pep5, active compounds read low 0.974 | S. cerevisiae deletion strains, locus YMR263W, strain SAP30, active compounds read low 1.01 | S. cerevisiae deletion strains, locus YMR307W, strain GAS1, active compounds read low 1.03 | S. cerevisiae deletion strains, locus YNL067W, strain RPL9B, active compounds read low 0.995 | S. cerevisiae deletion strains, locus YNL071W, strain lat1, active compounds read low 0.98 | S. cerevisiae deletion strains, locus YNL128W, strain TEP1, active compounds read low 1.01 | S. cerevisiae deletion strains, locus YNL153C, strain GIM3, active compounds read low 0.994 | S. cerevisiae deletion strains, locus YNL183C, strain NPR1, active compounds read low 0.973 | S. cerevisiae deletion strains, locus YNL209W, strain ssb2, active compounds read low 0.963 | S. cerevisiae deletion strains, locus YNL233W, strain BNI4, active compounds read low 0.997 | S. cerevisiae deletion strains, locus YNL248C, strain rpa49, active compounds read low 0.99 | S. cerevisiae deletion strains, locus YNL250W, strain rad50, active compounds read low 0.997 | S. cerevisiae deletion strains, locus YNL271C, strain bni1, active compounds read low 0.998 | S. cerevisiae deletion strains, locus YNL298W, strain CLA4, active compounds read low 1.01 | S. cerevisiae deletion strains, locus YNL307C, strain MCK1, active compounds read low 1.01 | S. cerevisiae deletion strains, locus YNL322C, strain KRE1 (second series), active compounds read low 0.951 | S. cerevisiae deletion strains, locus YNL322C, strain KRE1, active compounds read low 1 | S. cerevisiae deletion strains, locus YNR049C, strain mso1, active compounds read low 0.952 | S. cerevisiae deletion strains, locus YNR052C, strain pop2, active compounds read low 0.996 | S. cerevisiae deletion strains, locus YOL006C, strain TOP1, active compounds read low 1.06 | S. cerevisiae deletion strains, locus YOL012C, strain htz1 1.04 | S. cerevisiae deletion strains, locus YOL147C, strain pex11, active compounds read low 0.997 | S. cerevisiae deletion strains, locus YOR001W, strain rrp6, active compounds read low 0.967 | S. cerevisiae deletion strains, locus YOR061W, strain CKA2, active compounds read low 0.998 | S. cerevisiae deletion strains, locus YOR069W, strain VPS5, active compounds read low 0.989 | S. cerevisiae deletion strains, locus YOR070C, strain gyp1, active compounds read low 0.983 | S. cerevisiae deletion strains, locus YOR080W, strain dia2, active compounds read low 0.98 | S. cerevisiae deletion strains, locus YOR083W, strain WHI5, active compounds read low 0.964 | S. cerevisiae deletion strains, locus YOR106W, strain vam3, active compounds read low 0.966 | S. cerevisiae deletion strains, locus YOR136W, strain idh2, active compounds read low 1 | S. cerevisiae deletion strains, locus YOR144C, strain elg1, active compounds read low 0.999 | S. cerevisiae deletion strains, locus YOR184W, strain ser1, active compounds read low 1.01 | S. cerevisiae deletion strains, locus YOR231W, strain MKK1, active compounds read low 0.998 | S. cerevisiae deletion strains, locus YOR265W, strain rbl2, active compounds read low 0.973 | S. cerevisiae deletion strains, locus YOR270C, strain vph1, active compounds read low 0.97 | S. cerevisiae deletion strains, locus YOR290C, strain snf2, active compounds read low 0.96 | S. cerevisiae deletion strains, locus YOR316C, strain cot1, active compounds read low 1.01 | S. cerevisiae deletion strains, locus YPL051W, strain arl3, active compounds read low 0.981 | S. cerevisiae deletion strains, locus YPL055C, strain LGE1, active compounds read low 1.02 | S. cerevisiae deletion strains, locus YPL078C, strain atp4, active compounds read low 0.961 | S. cerevisiae deletion strains, locus YPL106C, strain sse1, active compounds read low 0.971 | S. cerevisiae deletion strains, locus YPL240C, strain hsp82, active compounds read low 0.968 | S. cerevisiae deletion strains, locus YPL241C, strain CIN2, active compounds read low 0.999 | S. cerevisiae deletion strains, locus YPL256C, strain CLN2, active compounds read low 0.987 | S. cerevisiae deletion strains, locus YPR119W, strain clb2, active compounds read low 0.99 | S. cerevisiae deletion strains, locus YPR141C, strain kar3, active compounds read low 1.01 | S. cerevisiae deletion strains, locus YPR163C, strain tif3, active compounds read low 1 | S. cerevisiae deletion strains, locus YPR167C, strain met16, active compounds read low 0.996 | S. cerevisiae deletion strains, strain wtn01, active compounds read low 1.01 | S. cerevisiae strains, strain wild type, active compounds read low 0.997
